Assay [1] deals with Estrogen receptor (Homo sapiens) (UniProt P03372). Put plainly: qHTS assay for small molecule agonists of estrogen receptor alpha signaling (AID 588514; calls by dose curve;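 note: 0% = vehicle only and 100% = reference agonist; nearly all actives have a fitted effect of over 70% in size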). The gist of the method: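 ER-alpha-UAS-bla GripTite HEK 293 cells in medium with 2% charcoal/dextran-treated FBS were treated with compound titrations at 37 C for 18 hrs; beta-lactamase reporter read by CCF4 fluorescence after 2 hrs at RT.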
(qHTS replaces the single test concentration by a dilution series.)

In assay [2] the target is Glucocorticoid receptor (Homo sapiens) (UniProt P04150). Put plainly: qHTS assay for small molecule antagonists of glucocorticoid receptor signaling (AID 588533; active = well fitted inhibition curve with a large enough effect in the signal ratio, with a control signal flat, not every such curve was filed as active; the % refers to the signal ratio;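 note: cells stimulated with 2 nM dexamethasone as agonist; % is set by controls: 0 for no effect and ±100 for the full control effect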). The gist of the method:
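Antagonist-mode qHTS: compound titrations added to GRE-bla HeLa cells, then dexamethasone 2 nM final; 18 h, 37 C. CCF4 FRET fluorescence normalized to dexamethasone and DMSO; IC50 from Hill fit.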

Assay [3] is described as follows: qHTS assay for environmental chemicals that activate the Aryl hydrocarbon Receptor (AhR) signaling pathway (AID 651777). Note: % of control where 0% means no effect; nearly all actives have a fitted effect of over 15% in size. As to conditions: 1A2-DRE human hepatoma cells, luciferase, 24 h; activation: stronger effect = higher value. The gist of the method:
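Luminescence (One-Glo, 30 min, room temperature) reports AhR-driven luciferase in stably transfected human hepatoma cells bearing DRE and CYP1A2 promoter. Cells (1,200/well) were treated with compound for 24 hr at 37 C in qHTS format.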

Assay [4] has as its target Peroxisome proliferator-activated receptor alpha (Homo sapiens) (UniProt Q07869). Put plainly: qHTS assay for small molecule agonists of the peroxisome proliferator-activated receptor alpha (PPARalpha) signaling pathway (AID 651778). Note: % of control where 0% means no effect. As to conditions: PathHunter PPARalpha complementation, chemiluminescence, 6 h; max response: stronger effect = higher value. The gist of the method:
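Cells plated at 2,000/well and held overnight at 37 C, 5% CO2, then compound added by pin tool for 6 hr; after PathHunter detection reagent and 60 min at room temperature, chemiluminescence from enzyme complementation was read.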

Assay [5] in a line: qHTS assay for small molecule agonists of the antioxidant response element (ARE) signaling pathway measured by Nrf2-dependant transcriptional activity (AID 720636; active = well fitted curve in the direction sought with a large enough effect in the repeat runs; an effect the other way counts as inactive or inconclusive; note: % of control where 0% means no effect). In outline:
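Nrf2-dependent transcription read as ONE-Glo luciferase signal from ARE-luc HepG2 reporter cells after 16 hr compound treatment at 37 C, 5% CO2, in assay medium with 1% dialyzed FBS.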

Assay [6] can be described thus: qHTS assay for small molecule agonists of the antioxidant response element (ARE) signaling pathway measured by Nrf2-dependant transcriptional activity - cell viability counter screen (AID 720653; active = well fitted curve in the direction sought with a large enough effect in the repeat runs; an effect the other way counts as inactive or inconclusive; note: % is set by controls: 0 for no effect and ±100 for the full control effect). To be noted: ARE-bla HepG2 viability, CellTiter-Glo ATP luminescence, 16 h; max response: stronger effect = lower value. The gist of the method: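 ARE-bla HepG2 cells (2,000/well) rested 5 hrs at 37C/5% CO2, then exposed to compounds in DMSO for 16 hrs. Viability was read in the same wells as intracellular ATP by luminescence, 30 min at room temperature after reagent addition.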

Assay [7] can be described thus: qHTS assay for cell viability of HEK293 cells (AID 743288). Note: % is set by controls: 0 for no effect and ±100 for the full control effect; nearly all actives have a fitted effect of over 50% in size. To be noted: ATP luminescence (CellTiter-Glo), 18 h; max response: stronger effect = lower value. In outline:
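Parental HEK293 cells were seeded at 2,000 cells/well, rested at least 5 h at 37 C, then exposed to compounds in DMSO for 18 h at 37 C. Viability was read as ATP-dependent luciferase luminescence after 30 min at room temperature.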

A short description of assay [8]: qHTS assay for cell viability of the p53RE-bla HCT-116 cell line (AID 743292). Note: % is set by controls: 0 for no effect and ±100 for the full control effect; nearly all actives have a fitted effect of over 55% in size. In outline: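 ATP-based luminescent viability (CellTiter-Glo, 30 min RT) after 16 h compound treatment at 37 C of p53RE-bla HCT-116 cells, seeded at 4,000 cells/well and rested 5 h before dosing.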
The target in assay [9] is Glucocorticoid receptor (Homo sapiens) (UniProt P04150). Put plainly: qHTS assay for small molecule agonists of glucocorticoid receptor signaling (AID 588532; active = well fitted curve in the direction sought with a large enough effect in the signal ratio, with a control signal flat; the % refers to the signal ratio;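 note: 100% = dexamethasone at 0.1 µM and 0% = DMSO only wells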). As to conditions: HeLa MMTV-bla, beta-lactamase ratio, agonist, 18 h; activation: stronger effect = higher value, percent of dexamethasone control, DMSO zero. In outline: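 MMTV-bla HeLa, beta-lactamase reporter; medium with 1% charcoal/dextran-stripped FBS; cpds up to 92 uM, 18 h, 37 C; CCF4 readout 460/530 nm; Hill fit → EC50, efficacy vs 0.1 uM dexamethasone = 100%.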

Assay [10] in a line: qHTS assay for small molecule antagonists of peroxisome proliferator-activated receptor delta signaling (AID 588535; active = well fitted inhibition curve with a large enough effect in the signal ratio, with a control signal flat, not every such curve was filed as active; the % refers to the signal ratio;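 for max response: cells co-treated with a PPAR-delta agonist as stimulator during compound exposure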). As to conditions: HEK293T PPARd-UAS-bla, beta-lactamase FRET ratio, 18 h; 460 nm channel. In outline: (§1)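 GeneBLAzer PPAR-delta-UAS-bla HEK293T cells in medium with 2% charcoal/dextran FBS were preincubated 5 hrs at 37 C, then given compounds, incubated 18 hrs at 37 C, and read by CCF4 beta-lactamase fluorescence; IC50 from Hill fits.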

For assay [11], the target named is Peroxisome proliferator-activated receptor delta (Homo sapiens) (UniProt Q03181). Described as above. In outline: as §1
The target in assay [12] is Peroxisome proliferator-activated receptor gamma (Homo sapiens) (UniProt P37231). Put plainly: qHTS assay for small molecule agonists of peroxisome proliferator-activated receptor gamma signaling (AID 588536; active = well fitted curve in the direction sought with a large enough effect in the signal ratio, with a control signal flat, not every such curve was filed as active; the % refers to the signal ratio;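 note: 0% = DMSO basal wells and 100% = rosiglitazone at 2 µM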). The gist of the method:
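PPAR-gamma-UAS-bla HEK293 cells in medium with 1% charcoal/dextran-treated FBS were exposed to compounds for 16 h at 37 C. Beta-lactamase activity was read with CCF4 substrate (405 nm excitation, 460/530 nm emission).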

Assay [13] addresses Thyroid hormone receptor beta (Homo sapiens) (UniProt P10828). The assay is described as follows: qHTS assay for small molecule agonists of thyroid hormone receptor beta signaling (AID 588545; calls by dose curve;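 note: 0% = DMSO only and 100% = 10 nM T3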). In outline:
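TR-UAS-bla GripTite HEK 293 cells (2500/well, medium with 2% charcoal/dextran FBS) were treated in agonist mode for 18 h at 37 C, titrated. Beta-lactamase was read by CCF4 ratio after 2 h; normalized to 10 nM T3 (100%) and DMSO, Hill-fitted for EC50 and efficacy.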

Assay [14] is described as follows: qHTS assay for small molecule antagonists of retinoid X receptor alpha signaling (AID 588546; active = well fitted inhibition curve with a large enough effect in the signal ratio, with a control signal flat, not every such curve was filed as active; the % refers to the signal ratio;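 note: cells stimulated with 9-cis-retinoic acid as agonist; % is set by controls: 0 for no effect and ±100 for the full control effect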). As to conditions: HEK293T RXRa-UAS-bla, beta-lactamase ratio, antagonist mode; measured here: W530 green channel, cytotoxicity proxy. The gist of the method:
(§2)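 Beta-lactamase reporter inhibition, read as CCF4 fluorescence ratio (ex 405, em 460/530 nm) after 2 h at RT. HEK293T UAS-bla cells, 2500/well, were stimulated with 9-cis-RA at 500 or 100 nM final alongside test compound for 18 h at 37 C.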

Assay [15] addresses Retinoic acid receptor RXR-alpha (Homo sapiens) (UniProt P19793). The description is as above. To be noted: HEK293T RXRa-UAS-bla, beta-lactamase ratio, antagonist mode. The gist of the method:
as §2

Assay [16] addresses Thyroid hormone receptor beta (Homo sapiens) (UniProt P10828). Put plainly: qHTS assay for small molecule antagonists of thyroid hormone receptor beta signaling (AID 588547; active = well fitted inhibition curve with a large enough effect in the signal ratio, with a control signal flat, not every such curve was filed as active; the % refers to the signal ratio;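 note: cells stimulated with 0.4 nM T3 agonist during compound exposure; series mostly up to about 77 µM; % is set by controls: 0 for no effect and ±100 for the full control effect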). To be noted: TR-UAS-bla HEK293, beta-lactamase ratio, antagonist mode, 18 h. The gist of the method:
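TR-UAS-bla GripTite HEK293 cells in 2% charcoal/dextran FBS medium were preincubated 4 h at 37 C, given compound (0.59 nM to 92 uM) plus 0.4 nM T3 (final) for 18 h, then CCF4 for 2 h at RT; Hill fit gave IC50.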

Assay [17] is described as follows: qHTS assay for small molecule activators of the p53 signaling pathway (AID 651743; active = well fitted activation curve with a large enough effect in the signal ratio, not every such curve was filed as active; the % refers to the signal ratio; note: series mostly up to about 92 µM; % of control where 0% means no effect). To be noted: HCT-116 p53RE-bla, beta-lactamase FRET ratio, 16 h; activation: stronger effect = higher value. In outline:
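p53RE-bla HCT-116 cells with a stably integrated beta-lactamase reporter under p53 response elements were plated, rested 5 hours at 37 C/5% CO2, then exposed to compounds in DMSO for 16 hours at 37 C. LiveBLAzer B/G FRET substrate was read after 2 hours at room temperature.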

Assay [18] deals with Peroxisome proliferator-activated receptor delta (Homo sapiens) (UniProt Q03181). Put plainly: qHTS assay for small molecule agonists of peroxisome proliferator-activated receptor delta signaling (AID 588534; calls by dose curve;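 note: 0% = DMSO basal wells and 100% = positive control agonist at 10 µM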). The gist of the method:
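Cell-based beta-lactamase reporter assay run in agonist mode: cells seeded and incubated 5 hrs at 37 C, compounds added and incubated 18 hrs at 37 C. CCF4 dye fluorescence read after 2 hrs at RT; EC50 and efficacy from Hill fits.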

The target in assay [19] is Retinoic acid receptor RXR-alpha (Homo sapiens) (UniProt P19793). Put plainly: qHTS assay for small molecule agonists of retinoid X receptor alpha signaling (AID 588544; calls by dose curve;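 note: 0% = DMSO basal wells and 100% = reference agonist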).
For assay [20], the target named is Nuclear receptor subfamily 1 group I member 2 (Rattus norvegicus) (UniProt Q9R1A7). Put plainly: qHTS assay for small molecule activators of the rat pregnane X receptor (rPXR) signaling pathway (AID 651751; call rule not given here; note: 0% is about no effect). As to conditions: rPXR reporter cells, luciferase (One-Glo), 24 h.

Data on five compounds can be found in PubChem BioAssay (NCATS).

Values joined by “and” are separate entries in the source; they are usually repeats but may differ in a detail not shown here. Equal values may be shown once. Records with an inconclusive call do not appear. Active and inactive are the calls of the source. Unless noted, calls come from the whole dose curve; as a rule, active = well fitted curve in the direction sought with a large enough effect; inconclusive = small, poorly fitted or top-dose-only effect, or another doubt; inactive = no such curve, though single readings can be large; an effect the other way counts as inactive or inconclusive.

Retinoic acid receptor RXR-alpha (Homo sapiens), sequence (P19793 whole entry, looked up): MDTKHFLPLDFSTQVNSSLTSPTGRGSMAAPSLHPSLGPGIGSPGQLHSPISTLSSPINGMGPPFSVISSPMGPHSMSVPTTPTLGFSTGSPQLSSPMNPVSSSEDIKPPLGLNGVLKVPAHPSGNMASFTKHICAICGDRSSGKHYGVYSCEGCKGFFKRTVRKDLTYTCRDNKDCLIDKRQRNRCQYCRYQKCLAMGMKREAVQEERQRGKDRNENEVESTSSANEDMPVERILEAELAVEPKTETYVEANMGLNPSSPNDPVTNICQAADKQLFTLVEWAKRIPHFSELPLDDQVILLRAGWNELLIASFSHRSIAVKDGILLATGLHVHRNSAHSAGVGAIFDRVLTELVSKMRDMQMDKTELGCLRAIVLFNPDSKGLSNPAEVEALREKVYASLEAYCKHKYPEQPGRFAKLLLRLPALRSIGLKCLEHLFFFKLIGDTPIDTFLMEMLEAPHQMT
Glucocorticoid receptor (Homo sapiens), sequence (P04150 whole entry, looked up): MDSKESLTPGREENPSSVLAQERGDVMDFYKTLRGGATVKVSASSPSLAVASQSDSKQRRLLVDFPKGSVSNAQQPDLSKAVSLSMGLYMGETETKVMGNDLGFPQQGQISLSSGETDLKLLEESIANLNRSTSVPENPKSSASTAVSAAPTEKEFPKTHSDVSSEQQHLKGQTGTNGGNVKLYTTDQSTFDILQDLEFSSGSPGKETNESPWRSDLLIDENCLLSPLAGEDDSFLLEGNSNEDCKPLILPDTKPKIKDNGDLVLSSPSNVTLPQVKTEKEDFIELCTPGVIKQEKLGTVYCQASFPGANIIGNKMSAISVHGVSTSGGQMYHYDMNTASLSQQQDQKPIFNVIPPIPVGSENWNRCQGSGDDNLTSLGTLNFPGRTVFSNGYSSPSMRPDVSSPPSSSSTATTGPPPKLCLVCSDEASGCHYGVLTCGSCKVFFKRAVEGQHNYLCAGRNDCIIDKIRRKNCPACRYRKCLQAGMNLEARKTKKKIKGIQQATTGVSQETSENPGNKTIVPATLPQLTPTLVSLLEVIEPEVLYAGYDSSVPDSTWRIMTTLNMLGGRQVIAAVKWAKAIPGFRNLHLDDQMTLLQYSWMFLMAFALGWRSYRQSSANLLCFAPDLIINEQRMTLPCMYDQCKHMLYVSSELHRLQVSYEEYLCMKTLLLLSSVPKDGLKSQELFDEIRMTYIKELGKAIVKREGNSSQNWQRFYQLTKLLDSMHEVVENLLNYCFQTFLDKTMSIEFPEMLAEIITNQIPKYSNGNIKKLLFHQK
Peroxisome proliferator-activated receptor alpha (Homo sapiens), sequence (Q07869 whole entry, looked up): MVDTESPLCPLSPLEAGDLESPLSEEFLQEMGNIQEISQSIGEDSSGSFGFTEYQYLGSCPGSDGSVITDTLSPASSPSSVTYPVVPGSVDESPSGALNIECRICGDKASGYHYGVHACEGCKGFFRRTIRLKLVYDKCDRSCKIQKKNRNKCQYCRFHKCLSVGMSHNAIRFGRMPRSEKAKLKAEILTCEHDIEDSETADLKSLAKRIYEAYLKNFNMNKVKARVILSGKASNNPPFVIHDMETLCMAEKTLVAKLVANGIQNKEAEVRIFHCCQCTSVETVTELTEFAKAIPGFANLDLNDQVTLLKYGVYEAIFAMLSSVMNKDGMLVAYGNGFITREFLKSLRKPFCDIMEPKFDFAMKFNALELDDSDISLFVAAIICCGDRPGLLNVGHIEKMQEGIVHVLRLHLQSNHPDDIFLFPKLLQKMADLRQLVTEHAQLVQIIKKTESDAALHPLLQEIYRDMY
Peroxisome proliferator-activated receptor delta (Homo sapiens), sequence (Q03181 whole entry, looked up): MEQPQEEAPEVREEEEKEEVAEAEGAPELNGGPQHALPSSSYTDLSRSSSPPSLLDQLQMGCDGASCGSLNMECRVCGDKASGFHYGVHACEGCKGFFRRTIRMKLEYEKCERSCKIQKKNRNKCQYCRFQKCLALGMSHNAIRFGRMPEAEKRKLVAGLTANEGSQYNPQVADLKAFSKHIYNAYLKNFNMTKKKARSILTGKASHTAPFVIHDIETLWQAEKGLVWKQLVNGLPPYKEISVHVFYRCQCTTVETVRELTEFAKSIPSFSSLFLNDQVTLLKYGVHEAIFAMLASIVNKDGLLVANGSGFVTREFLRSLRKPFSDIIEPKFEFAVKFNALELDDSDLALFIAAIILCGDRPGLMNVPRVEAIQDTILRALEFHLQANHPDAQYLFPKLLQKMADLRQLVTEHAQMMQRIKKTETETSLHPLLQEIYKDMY
Estrogen receptor (Homo sapiens), sequence (P03372 whole entry, looked up): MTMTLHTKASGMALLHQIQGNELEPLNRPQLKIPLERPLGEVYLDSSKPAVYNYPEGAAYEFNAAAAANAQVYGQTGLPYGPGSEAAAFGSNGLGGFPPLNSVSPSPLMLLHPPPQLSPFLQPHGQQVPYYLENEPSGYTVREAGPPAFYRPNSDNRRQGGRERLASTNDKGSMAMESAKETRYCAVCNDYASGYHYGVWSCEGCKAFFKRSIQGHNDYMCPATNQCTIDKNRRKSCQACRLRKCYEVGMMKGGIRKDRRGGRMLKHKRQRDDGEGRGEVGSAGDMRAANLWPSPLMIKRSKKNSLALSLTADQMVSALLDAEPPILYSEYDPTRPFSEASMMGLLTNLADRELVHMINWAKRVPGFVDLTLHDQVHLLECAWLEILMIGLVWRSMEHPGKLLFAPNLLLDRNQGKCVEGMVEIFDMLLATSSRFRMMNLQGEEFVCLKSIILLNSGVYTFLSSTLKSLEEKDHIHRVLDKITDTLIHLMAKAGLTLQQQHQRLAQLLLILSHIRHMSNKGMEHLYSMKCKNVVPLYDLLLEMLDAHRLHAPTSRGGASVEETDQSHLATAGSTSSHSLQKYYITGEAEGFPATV
Thyroid hormone receptor beta (Homo sapiens), sequence (P10828 whole entry, looked up): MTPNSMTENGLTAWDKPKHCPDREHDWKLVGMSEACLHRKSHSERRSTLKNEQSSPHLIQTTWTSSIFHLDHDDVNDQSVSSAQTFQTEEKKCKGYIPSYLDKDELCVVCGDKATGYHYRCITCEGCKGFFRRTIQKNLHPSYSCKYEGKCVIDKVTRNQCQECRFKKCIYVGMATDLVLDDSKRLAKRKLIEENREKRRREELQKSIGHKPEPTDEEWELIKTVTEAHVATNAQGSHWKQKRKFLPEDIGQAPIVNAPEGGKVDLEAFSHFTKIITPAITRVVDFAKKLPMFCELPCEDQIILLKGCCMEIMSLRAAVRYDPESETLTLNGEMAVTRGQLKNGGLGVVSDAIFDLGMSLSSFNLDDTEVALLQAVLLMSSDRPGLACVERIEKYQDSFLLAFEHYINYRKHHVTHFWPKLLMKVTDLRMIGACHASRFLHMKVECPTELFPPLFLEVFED
Peroxisome proliferator-activated receptor gamma (Homo sapiens), sequence (P37231 whole entry, looked up): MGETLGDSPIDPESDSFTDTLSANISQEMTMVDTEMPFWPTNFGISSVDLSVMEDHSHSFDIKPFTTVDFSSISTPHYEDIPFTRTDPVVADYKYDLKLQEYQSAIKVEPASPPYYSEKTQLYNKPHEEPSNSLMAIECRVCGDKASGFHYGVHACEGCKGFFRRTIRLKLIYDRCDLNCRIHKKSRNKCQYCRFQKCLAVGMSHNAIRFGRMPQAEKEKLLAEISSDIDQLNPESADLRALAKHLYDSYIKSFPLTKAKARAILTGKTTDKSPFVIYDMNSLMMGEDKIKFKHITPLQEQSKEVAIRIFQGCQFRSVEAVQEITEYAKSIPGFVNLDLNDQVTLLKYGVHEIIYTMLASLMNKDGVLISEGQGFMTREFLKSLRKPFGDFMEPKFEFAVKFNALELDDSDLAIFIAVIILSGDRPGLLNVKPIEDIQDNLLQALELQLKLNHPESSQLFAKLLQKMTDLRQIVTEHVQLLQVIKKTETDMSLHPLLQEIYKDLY
Nuclear receptor subfamily 1 group I member 2 (Rattus norvegicus), sequence (Q9R1A7 whole entry, looked up): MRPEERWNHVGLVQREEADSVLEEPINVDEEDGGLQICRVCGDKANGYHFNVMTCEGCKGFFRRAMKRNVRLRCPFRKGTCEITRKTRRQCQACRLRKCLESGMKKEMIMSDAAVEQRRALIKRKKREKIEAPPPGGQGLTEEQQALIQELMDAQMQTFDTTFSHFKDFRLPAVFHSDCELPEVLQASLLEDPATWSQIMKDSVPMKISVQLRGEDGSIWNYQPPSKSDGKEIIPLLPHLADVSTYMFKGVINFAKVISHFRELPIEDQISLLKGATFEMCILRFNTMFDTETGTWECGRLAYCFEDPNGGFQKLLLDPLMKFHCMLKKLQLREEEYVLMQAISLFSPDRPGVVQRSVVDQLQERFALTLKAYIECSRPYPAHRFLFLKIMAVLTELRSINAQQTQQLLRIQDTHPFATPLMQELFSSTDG

For `CC(C)[C@@H](Nc1ccc(C(F)(F)F)cc1Cl)C(=O)OC(C#N)c1cccc(Oc2ccccc2)c1` (some centres not stated), the Potency entry in assay [1], in assay [2], in [5] and in [8] was “inactive” throughout. In assay [3], the activation is 0.736% (inactive). Further, the max response in assay [4] was -1.14% (inactive); in [6] it was -3.6% (inactive); in assay [7] it was -27.3% (inactive).

For the compound `CC1(C)[C@H](C=C(Cl)Cl)[C@H]1C(=O)O[C@H](C#N)c1ccc(F)c(Oc2ccccc2)c1`, the Potency result in assay [1], in assay [2], in assay [11], in assay [12], in assay [13] and in assay [5] was “inactive” throughout. In addition, the Potency entry in assay [8] was “inactive”. Besides, the activation in assay [9] was -0.69% (inactive) and -0.284% (inactive); in [17], -1.98% (inactive) and 0.257% (inactive); in [3] it was 1.36% (inactive) and 3.44% (inactive). Besides, the max response in [10] was 27%; in assay [14], -5.65%; in assay [15], -6.52% (inactive); in [4], -0.256% (inactive) and -0.375% (inactive); in assay [6], -5.83% (inactive) and -7.88% (inactive); in assay [7], -3.74% (inactive) and -16.6% (inactive). For the same compound, the activity change % (negative = inhibition) in assay [16] is -23.6% (inactive).

Regarding `CC1(C)CCC(Cc2ccc(Cl)cc2)C1(O)Cn1cncn1` (configuration not stated), the Potency result in [1], in [19], in assay [13], in assay [5] and in assay [8] was “inactive” throughout. Besides, in assay [18], the call was inactive. In addition, the max response in assay [14] is -14.2%; in [15], -14.3% (inactive); in assay [6], -10.5% (inactive); in assay [7] it was -17.8% (inactive). For the same compound, the activation in assay [3] is -1.24% (inactive).

With `CC(C)C1(C)N=C(c2ncccc2C(=O)O)NC1=O` (configuration not stated), the Potency entry in assay [1], in assay [2], in assay [11], in [12], in assay [19] and in assay [13] was “inactive” throughout. The Potency result in assay [8] was “inactive”. In addition, the results for the activation in [9], in assay [17] and in assay [3] were 0.632% (inactive), -4.94% (inactive) and -1.56% (inactive), respectively. Also, the outcome in assay [18] was inactive. Further, the max response is 7.61% in [10]; -22% in assay [14]; -0.742% (inactive) in assay [15]; -1.4% (inactive) in assay [4]; -6.07% (inactive) in assay [6]; 8% (inactive) in assay [7]. Besides, the max response in assay [20] is -3.34% (inactive). In assay [16], the activity change % (negative = inhibition) was 2.89% (inactive).

For the compound `CC1(C)CON(Cc2ccccc2Cl)C1=O`, the Potency entry in assay [1], in [11], in assay [12], in assay [19], in assay [13] and in [8] was “inactive” each time. The call in [18] was inactive. For the same compound, the max response in assay [10] was 23.3%; in [14] it was -9.42%; in assay [15], -4.63% (inactive); in [4] it was 0.0347% (inactive); in [6], -9.67% (inactive); in assay [7] it was -8.49% (inactive). For the same compound, the max response in assay [20] is 13.2% (inactive). In addition, the activity change % (negative = inhibition) in assay [16] was 0.368% (inactive). For the same compound, the activation in [17] is -1.76% (inactive); in assay [3], 5.31% (inactive).
